Measured values as given in the supplement of paper PMC9844399.

system: HeLa; assay: nuclear count per well, robust Z-score vs DMSO; higher = more cells (less toxicity); conditions: 10 µM; 6 h
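Further: Hoechst-stained nuclei counted by automated confocal imaging of four fields per well in 384-well plates, with the robust Z-score based on the per-plate DMSO median and robust SD.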

Structure (SMILES)	nuclear count per well
CCCC(CCC)C(=O)O [Sodium Valproate]	-0.225
CN(C)C[C@H](O)Cn1c2ccc(Br)cc2c2cc(Br)ccc21 (racemic) [Wiskostatin]	-0.063
O=C(O)c1cc(=O)c2c(OCC(O)COc3cccc4oc(C(=O)O)cc(=O)c34)cccc2o1	-0.726
CC1(C)O[C@@H]2[C@@H](CO[C@@]3(COS(N)(=O)=O)OC(C)(C)O[C@@H]23)O1 [Topiramate]	0.72
CO[C@H]1O[C@@H]2O[C@@]3(C)CC[C@H]4[C@H](C)CC[C@@H]([C@H]1C)[C@@]24OO3 [Artemether]	-0.294
CC1(C)S[C@@H]2[C@H](NC(=O)[C@H](N)c3ccccc3)C(=O)N2[C@H]1C(=O)O [Ampicillin Trihydrate]	0.682
CC(=O)Oc1ccccc1C(=O)O [Acetylsalicylic acid]	0.326
CN[C@H]1CC[C@@H](c2ccc(Cl)c(Cl)c2)c2ccccc21	0.399
